Data as given in PubChem BioAssay (EPA / NIEHS).
Several values for one entry are separate records, joined by “and”; a condition that tells them apart may be missing. Equal values may be shown once. Results filed as inconclusive are left out. Where a structure was tested more than once in an assay, its records may differ in their call. Activity calls are given as the source filed them. How the source made its calls, unless noted: active means hit-call score of the fitted dose curve at least 0.9, where 1 is the maximum; inactive means score below 0.9.

How the values were obtained:
[1] = BSK_LPS_PGE2: BioMAP Diversity Plus: LPS Assay for Prostaglandin E2 (PGE2) Biomarker Activity (AID 2283082); conditions: primary human HUVEC with PBMC; actives raise or lower the signal;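 on AC50: secreted prostaglandin E2 measured by ELISA in LPS-stimulated co-culture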
Summary of the method: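 ELISA read-out of PGE2 from human umbilical vein endothelial cells co-cultured with peripheral blood mononuclear cells under LPS, 24 h post-dose. Gain or loss of signal scored relative to DMSO baseline.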

[2] = read-out: Macrophage colony-stimulating factor (MCSF), CSF1 (gene 1435); assay: BSK_LPS_MCSF: BioMAP Diversity Plus: LPS Assay for Macrophage colony-stimulating factor (MCSF) Biomarker Activity (AID 2283083); conditions: primary human HUVEC with PBMC; actives raise or lower the signal
Summary of the method: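 HUVEC + PBMC co-culture (human primary), 24 h post-dose; M-CSF by ELISA; gain/loss of signal fitted bidirectionally vs DMSO baseline.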

[3] = read-out: Tissue Factor, F3 (gene 2152); assay: BSK_LPS_TissueFactor: BioMAP Diversity Plus: LPS Assay for Tissue Factor Biomarker Activity (AID 2283084); conditions: primary human HUVEC with PBMC; actives raise or lower the signal
Summary of the method: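 HUVEC/PBMC co-culture, LPS-activated; CD142 ELISA read 24 h post-dose; bidirectional curve fit vs DMSO negative control.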

[4] = read-out: Tumor necrosis factor (Homo sapiens) (UniProt P01375); assay: BSK_LPS_TNFa: BioMAP Diversity Plus: LPS Assay for Tumour Necrosis Factor alpha (TNFa) Biomarker Activity (AID 2283085); conditions: primary human HUVEC with PBMC; actives raise or lower the signal;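 on AC50: TNFa protein level quantified by ELISA in the co-culture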
Summary of the method: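 HUVEC/PBMC co-culture, LPS-stimulated; 24 h post-dose; TNFa by ELISA; gain or loss of signal fitted bidirectionally vs DMSO baseline.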

[5] = read-out: Vascular cell adhesion molecule 1 (VCAM1), VCAM1 (gene 7412); assay: BSK_LPS_VCAM1: BioMAP Diversity Plus: LPS Assay for Vascular cell adhesion molecule 1 (VCAM1) Biomarker Activity (AID 2283086); conditions: primary human HUVEC with PBMC; actives raise or lower the signal
Summary of the method: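 ELISA read-out of VCAM-1 at 24 h post-dosing in an LPS-driven HUVEC/PBMC primary human co-culture; gain or loss of signal fitted bidirectionally against DMSO baseline. Cytotoxicity tracked in parallel cultures by SRB total-protein staining.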

CD38, CD38 (gene 952) = assay: BSK_SAg_CD38: BioMAP Diversity Plus: SAg Assay for CD38 Biomarker Activity (AID 2283087); conditions: primary human HUVEC with PBMC; actives raise or lower the signal
Summary of the method: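 Measures CD38 on a human endothelial/PBMC co-culture driven by SEB and TSST-1, 24 h after compound exposure, using ELISA with fluorescence detection; DMSO defines baseline for bidirectional curve fitting.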

CD40, CD40 (gene 958) = assay: BSK_SAg_CD40: BioMAP Diversity Plus: SAg Assay for CD40 Biomarker Activity (AID 2283088); conditions: primary human HUVEC with PBMC; actives raise or lower the signal
Summary of the method: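 HUVEC/PBMC co-culture, 24 h post-dose; CD40 by ELISA, fluorescence intensity; bidirectional fit vs DMSO negative control.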

CD69, CD69 (gene 969) = assay: BSK_SAg_CD69: BioMAP Diversity Plus: SAg Assay for CD69 Biomarker Activity (AID 2283089); conditions: primary human HUVEC with PBMC; actives raise or lower the signal;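 on AC50: cell surface CD69 protein quantified by ELISA with fluorescence detection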
Summary of the method: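 ELISA, fluorescence read-out: CD69 on human umbilical vein endothelial cell + PBMC co-culture, 24 h post-dosing. Gain or loss of signal fitted bidirectionally against DMSO baseline.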

[6] = read-out: Monocyte Chemoattractant Protein-1 (MCP1), CCL2 (gene 6347); assay: BSK_SAg_MCP1: BioMAP Diversity Plus: SAg Assay for Monocyte Chemoattractant Protein-1 (MCP1) Biomarker Activity (AID 2283090); conditions: primary human HUVEC with PBMC; actives raise or lower the signal
Summary of the method: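 Values derive from bidirectional fitting of ELISA-measured MCP1 against DMSO controls. Readings were taken 24 h after dosing human vascular endothelial cells co-cultured with peripheral blood mononuclear cells under superantigen stimulation.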

[7] = read-out: E-selectin (Homo sapiens) (UniProt P16581); assay: BSK_SAg_Eselectin: BioMAP Diversity Plus: SAg Assay for Eselectin Biomarker Activity (AID 2283091); conditions: primary human HUVEC with PBMC; actives raise or lower the signal
Summary of the method: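 E-selectin ELISA readout at 24 h post-dosing in human umbilical vein endothelial cell/PBMC co-culture; gain or loss of signal fitted relative to DMSO baseline.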

[8] = read-out: Monokine induced gamma interferon (MIG), CXCL9 (gene 4283); assay: BSK_SAg_MIG: BioMAP Diversity Plus: SAg Assay for Monokine induced gamma interferon (MIG) Biomarker Activity (AID 2283092); conditions: primary human HUVEC with PBMC; actives raise or lower the signal
Summary of the method: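 ELISA readout of MIG/CXCL9; primary human umbilical vein endothelial cells co-cultured with peripheral blood mononuclear cells; 24 h post-dose; gain/loss fit vs DMSO baseline.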

[9] = BSK_SAg_PBMCCytotoxicity: PBMC Cytotoxicity Assessment in the BioMAP Diversity Plus: SAg Assay (AID 2283093); conditions: primary human HUVEC with PBMC;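 further: PBMC viability measured as Alamar Blue reduction fluorescence at 546/580 nm; fitted both ways against DMSO so a hit may be loss or gain of signal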;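 on AC50: PBMC superantigen activated with SEB plus TSST-1 one hour after compound addition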
Summary of the method: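 Alamar Blue reduction (6 h, ex/em 546/580 nm) read after 90 h culture of PBMC pre-dosed 1 h then stimulated with SEB plus TSST-1, 20 ng/mL each. Gain or loss of signal fitted relative to DMSO.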

[10] = read-out: Interleukin-8 (IL8), CXCL8 (gene 3576); assay: BSK_SAg_IL8: BioMAP Diversity Plus: SAg Assay for Interleukin-8 (IL8) Biomarker Activity (AID 2283094); conditions: primary human HUVEC with PBMC; actives raise or lower the signal
Summary of the method: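 HUVEC/PBMC co-culture, 24 h post-dose; IL-8 by ELISA. Gain or loss of signal fitted bidirectionally vs DMSO baseline.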

[11] = BSK_SAg_Proliferation: Cell Proliferation Assessment in the BioMAP Diversity Plus: SAg Assay (AID 2283095); conditions: primary human HUVEC with PBMC;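 further: relative cell number as total protein by SRB absorbance in sub-confluent culture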
Summary of the method: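 HUVEC/PBMC co-culture, 96-well. TCA-fixed (10%), 0.1% SRB stain, A560 at 96 h. Protein content used as viability readout; bidirectional fitting vs DMSO control.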

[12] = BSK_SAg_SRB: Viability Assessment in the BioMAP Diversity Plus: SAg Assay (AID 2283096); conditions: primary human HUVEC with PBMC;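 further: cells read one day after compound addition; hits may be either gain or loss of signal compared with DMSO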
Summary of the method: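 SRB absorbance at 560 nm served as the viability read-out. Cells (HUVEC plus peripheral blood mononuclear cells) were TCA-fixed and stained 24 h post-dosing; activity fitted in both directions against DMSO controls.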

[13] = target: human CYP2B6, CYP2B6 (gene 1555) (UniProt P20813); assay: NVS_ADME_hCYP2B6: NovaScreen (NVS) CYP450-related Enzyme Activity (ADME) Assay for human CYP2B6 (AID 2283101; active means hit-call score of the fitted dose curve at least 0.9, where 1 is the maximum)
Chain of human CYP2B6, CYP2B6 (gene 1555) (P20813 whole entry, looked up): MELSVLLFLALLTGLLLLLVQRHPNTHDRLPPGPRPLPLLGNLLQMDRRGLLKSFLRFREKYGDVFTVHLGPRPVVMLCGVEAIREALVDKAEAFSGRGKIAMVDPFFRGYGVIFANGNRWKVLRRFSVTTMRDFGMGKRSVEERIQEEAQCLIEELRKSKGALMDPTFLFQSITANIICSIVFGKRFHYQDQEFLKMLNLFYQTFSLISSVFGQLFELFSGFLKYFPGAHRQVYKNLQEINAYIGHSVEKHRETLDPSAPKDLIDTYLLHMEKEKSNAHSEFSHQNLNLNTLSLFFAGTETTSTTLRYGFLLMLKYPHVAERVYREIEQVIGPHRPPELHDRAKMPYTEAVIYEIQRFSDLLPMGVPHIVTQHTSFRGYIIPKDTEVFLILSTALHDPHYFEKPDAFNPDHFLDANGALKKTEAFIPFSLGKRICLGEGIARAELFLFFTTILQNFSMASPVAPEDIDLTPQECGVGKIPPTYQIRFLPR
Summary of the method: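 Fluorescence-based enzyme activity of recombinant human CYP2B6, measured 1 h post-dose against acetonitrile vehicle baseline. Screened at a single concentration of 10 uM in duplicate before concentration-response follow-up.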

[14] = target: human CYP19A1, CYP19A1 (gene 1588) (UniProt P11511); assay: NVS_ADME_hCYP19A1: NovaScreen (NVS) CYP450-related Enzyme Activity (ADME) Assay for human CYP19A1 (AID 2283098; active means hit-call score of the fitted dose curve at least 0.9, where 1 is the maximum)
Chain of human CYP19A1, CYP19A1 (gene 1588) (P11511 whole entry, looked up): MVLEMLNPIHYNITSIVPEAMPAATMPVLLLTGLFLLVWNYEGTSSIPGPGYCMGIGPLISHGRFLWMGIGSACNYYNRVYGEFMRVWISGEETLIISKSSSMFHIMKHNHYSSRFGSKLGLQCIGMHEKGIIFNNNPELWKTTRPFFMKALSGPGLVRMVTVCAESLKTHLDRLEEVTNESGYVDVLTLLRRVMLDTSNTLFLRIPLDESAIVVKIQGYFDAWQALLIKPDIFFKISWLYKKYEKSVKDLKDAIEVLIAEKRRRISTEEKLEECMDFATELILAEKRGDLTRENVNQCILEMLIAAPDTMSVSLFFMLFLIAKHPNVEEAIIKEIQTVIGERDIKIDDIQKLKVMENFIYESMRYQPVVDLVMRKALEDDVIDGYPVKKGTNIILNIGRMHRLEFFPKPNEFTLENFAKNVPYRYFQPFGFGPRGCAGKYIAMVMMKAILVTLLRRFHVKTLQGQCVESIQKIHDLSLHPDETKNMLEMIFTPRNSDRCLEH
Summary of the method: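 Primary testing was in duplicate at a single 10 uM concentration, with actives followed up in concentration-response series. Fluorescence read-out of recombinant enzyme activity at 0.5 h, cell-free. Acetonitrile was the negative-control baseline.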

[15] = target: human CYP1A1, CYP1A1 (gene 1543) (UniProt P04798); assay: NVS_ADME_hCYP1A1: NovaScreen (NVS) CYP450-related Enzyme Activity (ADME) Assay for human CYP1A1 (AID 2283100; active means hit-call score of the fitted dose curve at least 0.9, where 1 is the maximum)
Chain of human CYP1A1, CYP1A1 (gene 1543) (P04798 whole entry, looked up): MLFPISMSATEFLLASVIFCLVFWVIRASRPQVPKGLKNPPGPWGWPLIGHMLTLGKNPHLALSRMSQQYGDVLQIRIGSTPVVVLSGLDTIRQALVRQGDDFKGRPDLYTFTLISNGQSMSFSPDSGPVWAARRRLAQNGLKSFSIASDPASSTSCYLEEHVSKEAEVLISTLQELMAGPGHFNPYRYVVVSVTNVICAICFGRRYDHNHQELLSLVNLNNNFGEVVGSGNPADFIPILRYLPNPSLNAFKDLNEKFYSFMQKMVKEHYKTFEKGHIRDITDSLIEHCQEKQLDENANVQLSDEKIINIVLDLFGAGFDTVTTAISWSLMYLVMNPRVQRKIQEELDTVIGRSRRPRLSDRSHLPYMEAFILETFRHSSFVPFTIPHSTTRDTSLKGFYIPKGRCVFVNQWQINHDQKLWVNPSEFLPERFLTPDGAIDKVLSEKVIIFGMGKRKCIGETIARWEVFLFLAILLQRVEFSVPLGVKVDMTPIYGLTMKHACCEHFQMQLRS
Summary of the method: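 Read-out: fluorescence intensity from enzymatic turnover of substrate by recombinant CYP1A1, loss of signal indicating inhibition. Incubation 1 h post-dose. Primary single-point 10 uM in duplicate; actives rerun singly with top concentration 20 uM.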

[16] = target: human CYP1A2, CYP1A2 (gene 1544) (UniProt P05177); assay: NVS_ADME_hCYP1A2: NovaScreen (NVS) CYP450-related Enzyme Activity (ADME) Assay for human CYP1A2 (AID 2283102; active means hit-call score of the fitted dose curve at least 0.9, where 1 is the maximum)
Chain of human CYP1A2, CYP1A2 (gene 1544) (P05177 whole entry, looked up): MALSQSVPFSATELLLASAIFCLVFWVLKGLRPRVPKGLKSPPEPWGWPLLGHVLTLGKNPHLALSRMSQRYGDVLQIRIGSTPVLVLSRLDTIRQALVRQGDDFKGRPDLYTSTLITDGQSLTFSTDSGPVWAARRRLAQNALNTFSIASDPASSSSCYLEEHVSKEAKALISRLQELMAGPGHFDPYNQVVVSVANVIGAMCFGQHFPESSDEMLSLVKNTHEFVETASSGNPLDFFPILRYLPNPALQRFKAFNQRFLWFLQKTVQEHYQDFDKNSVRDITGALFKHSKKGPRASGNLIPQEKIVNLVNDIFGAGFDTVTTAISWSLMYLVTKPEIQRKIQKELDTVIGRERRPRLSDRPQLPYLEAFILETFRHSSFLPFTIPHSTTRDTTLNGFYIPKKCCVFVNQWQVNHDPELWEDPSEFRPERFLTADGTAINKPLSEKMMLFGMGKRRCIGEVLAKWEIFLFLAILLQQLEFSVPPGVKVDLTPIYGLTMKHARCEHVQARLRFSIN
Summary of the method: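 Fluorescence-intensity enzyme activity read-out, taken 0.5 h post-dosing, using insect-cell-derived recombinant CYP1A2 and specific fluorescent substrate. Acetonitrile served as negative control/baseline. Single-concentration duplicate screen at 10 uM, then concentration-response follow-up.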

Measured: AC50

Chain of E-selectin (Homo sapiens) (P16581 whole entry, looked up): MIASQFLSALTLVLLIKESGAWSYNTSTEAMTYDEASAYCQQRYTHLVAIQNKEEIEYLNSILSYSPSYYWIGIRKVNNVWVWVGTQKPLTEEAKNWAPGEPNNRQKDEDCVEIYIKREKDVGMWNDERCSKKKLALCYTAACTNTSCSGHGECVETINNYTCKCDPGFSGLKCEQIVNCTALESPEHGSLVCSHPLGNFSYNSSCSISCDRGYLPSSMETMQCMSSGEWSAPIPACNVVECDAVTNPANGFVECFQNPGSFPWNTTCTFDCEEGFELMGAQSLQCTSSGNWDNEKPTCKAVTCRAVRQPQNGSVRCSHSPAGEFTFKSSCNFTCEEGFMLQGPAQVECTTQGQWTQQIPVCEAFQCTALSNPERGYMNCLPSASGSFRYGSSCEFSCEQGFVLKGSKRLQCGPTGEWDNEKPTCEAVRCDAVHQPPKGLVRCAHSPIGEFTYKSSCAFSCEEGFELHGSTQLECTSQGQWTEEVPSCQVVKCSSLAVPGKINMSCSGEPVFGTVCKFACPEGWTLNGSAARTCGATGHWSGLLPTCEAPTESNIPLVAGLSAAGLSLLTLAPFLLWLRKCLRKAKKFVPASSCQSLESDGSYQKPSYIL
Chain of Tumor necrosis factor (Homo sapiens) (P01375 whole entry, looked up): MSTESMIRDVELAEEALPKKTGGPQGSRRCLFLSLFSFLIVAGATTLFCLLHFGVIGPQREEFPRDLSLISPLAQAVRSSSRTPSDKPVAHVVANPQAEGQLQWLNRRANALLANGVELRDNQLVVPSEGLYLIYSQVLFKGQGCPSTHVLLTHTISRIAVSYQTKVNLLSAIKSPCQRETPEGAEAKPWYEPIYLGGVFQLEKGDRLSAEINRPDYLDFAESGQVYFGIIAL

CCCCNC(=O)n1c(NC(=O)OC)nc2ccccc21
active: [5] 22.6 µM | [11] 6.25 µM | [12] 12.3 µM
not listed: [13] | [14] | [15] | [16]
inactive: all other assays above

N#Cc1cc(Br)c(O)c(Br)c1
inactive: [1] | [3] | [4] | [5] | [6] | [7] | [8]
active: [2] 4.08 µM | CD38, CD38 (gene 952) 31.2 µM | CD40, CD40 (gene 958) 20 µM | CD69, CD69 (gene 969) 26.4 µM | [9] 14.4 µM | [10] 30.5 µM | [11] 33.4 µM | [12] 20 µM

CCCN(CCC)c1c([N+](=O)[O-])cc(S(N)(=O)=O)cc1[N+](=O)[O-]
active: [1] 34.7 µM | [2] 32.3 µM [middle of 4 runs] | [3] 34.3 µM and 38.1 µM and 32.8 µM | [4] 33.6 µM and 32.2 µM | [5] 34.6 µM [middle of 4 runs] | CD38, CD38 (gene 952) 38.7 µM [middle of 4 runs] | CD40, CD40 (gene 958) 35.8 µM [middle of 4 runs] | CD69, CD69 (gene 969) 32.6 µM [middle of 4 runs] | [6] 34.8 µM [middle of 4 runs] | [7] 33.1 µM and 31.4 µM and 30 µM | [8] 39.5 µM [middle of 4 runs] | [9] 30.7 µM [middle of 4 runs] | [10] 39.7 µM [middle of 4 runs] | [11] 30.2 µM [middle of 4 runs] | [12] 32.3 µM [middle of 4 runs]
inactive: [1] | [3] | [4] | [13]

CO/C=C(/C(=O)OC)c1ccccc1Oc1cc(Oc2ccccc2C#N)ncn1
active: [1] 9.64 µM | [2] 24.5 µM [middle of 4 runs] | [3] 35.3 µM | [4] 15.5 µM | [5] 11 µM and 8.26 µM and 19.7 µM | CD38, CD38 (gene 952) 20 µM [middle of 4 runs] | CD40, CD40 (gene 958) 20.6 µM [middle of 4 runs] | [6] 26.6 µM and 25.4 µM | [7] 17.4 µM [middle of 4 runs] | [8] 34.9 µM and 34.2 µM and 30 µM | [9] 6.9 µM and 5.28 µM and 13 µM | [10] 12.5 µM [middle of 4 runs] | [11] 13.9 µM [middle of 4 runs] | [12] 21.1 µM and 15.4 µM
inactive: [1] | [3] | [4] | [5] | [6] | [8] | [9] | [12] | [14]

COC(=O)C=C(C)OP(=O)(OC)OC
active: [1] 0.37 µM
not listed: CD69, CD69 (gene 969) | [13] | [14] | [15] | [16]
inactive: all other assays above

CS/C(C)=N/OC(=O)N(C)SN(C)C(=O)O/N=C(\C)SC
active: [2] 28.2 µM | [3] 32.1 µM | [4] 16.2 µM | [5] 24.3 µM | CD38, CD38 (gene 952) 26.4 µM | CD40, CD40 (gene 958) 28.3 µM | CD69, CD69 (gene 969) 31.7 µM | [6] 30.1 µM | [7] 31.4 µM | [8] 35.6 µM | [9] 8.27 µM | [10] 16 µM | [11] 5.3 µM | [12] 28.4 µM | [15] 10 µM
inactive: [1]

O=C(O)c1nc(Cl)ccc1Cl
not listed: CD69, CD69 (gene 969) | [13] | [14] | [15] | [16]
inactive: all other assays above

COc1nc(C)nc(NC(=O)NS(=O)(=O)c2ccccc2Cl)n1
not listed: CD69, CD69 (gene 969) | [13] | [14] | [15] | [16]
inactive: all other assays above

C=CCC1=C(C)[C@@H](OC(=O)[C@@H]2[C@@H](C=C(C)C)C2(C)C)CC1=O
active: [1] 4.92 µM | [2] 26.9 µM | [4] 36.5 µM | [5] 29.2 µM | CD38, CD38 (gene 952) 33.1 µM | CD40, CD40 (gene 958) 38.7 µM | CD69, CD69 (gene 969) 36.5 µM | [6] 33.2 µM | [7] 27.4 µM | [8] 38.9 µM | [9] 32.4 µM | [10] 25.3 µM | [11] 33.8 µM | [12] 29.2 µM
inactive: [3]

COP(=S)(OC)Oc1nc(Cl)c(Cl)cc1Cl
active: [1] 26.7 µM | [3] 25.3 µM | [4] 27.8 µM | [5] 26.4 µM | [7] 32 µM | [11] 20 µM
not listed: [13] | [14]
inactive: all other assays above

CCCCNC(=O)OCC#CI
active: [1] 36 µM | [2] 20 µM and 17.1 µM | [3] 15.6 µM and 13.7 µM | [4] 13.2 µM and 12.3 µM | [5] 24.9 µM and 27.1 µM | CD38, CD38 (gene 952) 21.4 µM and 17.4 µM | CD40, CD40 (gene 958) 18.7 µM and 22.5 µM | [6] 29.2 µM and 26.1 µM | [7] 25 µM and 22.7 µM | [8] 35.1 µM and 36.5 µM | [9] 7.02 µM and 7.09 µM | [10] 22.1 µM and 14.7 µM | [11] 2.71 µM and 2.68 µM | [12] 28.6 µM
inactive: [1]
